Only some compounds are listed: those with a hit (about 1.8% of all), similar ones and a draw of the others.
UHRF1 binding – blocks human UHRF1 binding to methylated DNA. UHRF1 binding to methylated oligo, TR-FRET. inhibition, % at 4.4 µM. 370,000 tested, 0.75% active. AID 687016. Q96T88; in the data active = inhibition above about 21%;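 note: UHRF1 SRA domain binding a hemimethylated CpG hairpin DNA probe; 0% = median of test compound wells and 100% = reference inhibitor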
UBC13 polyUb – human UBC13 polyubiquitination inhibition; UBC13 polyubiquitin chain formation, TR-FRET; inhibition, % at 20 µM; 330,000 tested, 0.47% active; AID 485273; in the data active = inhibition above about 45%, passing the limit was not always enough
Neddyl block – inhibitors of human cullin neddylation; P61081+Q13564; TR-FRET cullin neddylation, biochemical; calls only at 25 µM; 360,000 tested, 0.58% active; in the data active = inhibition above about 36%
Target sequence (P61081 whole entry, looked up): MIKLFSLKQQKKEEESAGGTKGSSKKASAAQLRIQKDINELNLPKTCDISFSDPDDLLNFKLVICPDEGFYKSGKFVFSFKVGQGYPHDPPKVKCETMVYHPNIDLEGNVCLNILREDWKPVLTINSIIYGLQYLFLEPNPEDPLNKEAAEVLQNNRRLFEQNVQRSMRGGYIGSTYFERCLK
Target sequence (Q13564 whole entry, looked up): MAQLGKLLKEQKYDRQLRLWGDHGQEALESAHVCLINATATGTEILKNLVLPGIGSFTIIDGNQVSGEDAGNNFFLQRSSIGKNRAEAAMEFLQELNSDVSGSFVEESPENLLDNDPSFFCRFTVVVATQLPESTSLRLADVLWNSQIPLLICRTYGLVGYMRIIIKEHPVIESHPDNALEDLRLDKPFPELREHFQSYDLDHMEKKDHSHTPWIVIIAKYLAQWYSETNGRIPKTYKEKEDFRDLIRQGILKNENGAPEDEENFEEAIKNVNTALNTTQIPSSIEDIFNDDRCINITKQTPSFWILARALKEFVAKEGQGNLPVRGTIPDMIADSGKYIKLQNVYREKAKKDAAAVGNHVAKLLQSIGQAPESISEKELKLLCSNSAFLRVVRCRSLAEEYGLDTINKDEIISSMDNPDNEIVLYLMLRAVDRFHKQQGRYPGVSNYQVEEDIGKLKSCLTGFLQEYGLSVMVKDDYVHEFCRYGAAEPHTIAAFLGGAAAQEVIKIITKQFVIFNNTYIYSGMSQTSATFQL
MBD2 DNA inh – MBD2-methylated oligo binding inhibition; Q9UBB5; TR-FRET, MBD2 binding to methylated oligonucleotide; inhibition, % at 4.4 µM; 370,000 tested, 0.31% active; AID 686964; in the data active = inhibition above about 13%
Numbers without * were called inactive.

What do the screens show for `COc1ccc(S(=O)(=O)N(C)C[C@@H]2Oc3c(NS(=O)(=O)c4cn(C)cn4)cccc3C(=O)N([C@@H](C)CO)C[C@@H]2C)cc1`?
UHRF1 binding: -3; UBC13 polyUb: -8; Neddyl block: inactive; MBD2 DNA inh: 3

Results for O=C(O)c1ccccc1C(=O)c1ccc(Sc2ccc(Cl)cc2)c([N+](=O)[O-])c1 ?
UHRF1 binding: 21*; UBC13 polyUb: -16; Neddyl block: inactive; MBD2 DNA inh: 0

How did O=C(CCN1C(=O)c2cccc3cccc(c23)C1=O)NCc1cccnc1 do in these assays?
UHRF1 binding: 25*; UBC13 polyUb: 0; Neddyl block: inactive; MBD2 DNA inh: -4

What do the screens show for `O=C(Nc1ccc(N2CCOCC2)c2nonc12)C1CCCC1`?
UHRF1 binding: -18; UBC13 polyUb: -36; Neddyl block: inactive; MBD2 DNA inh: -8

What do the screens show for `COc1ccccc1C1c2c(ncn(-c3ccccc3)c2=N)Oc2ccc3ccccc3c21` (centres undefined)?
UHRF1 binding: 0; MBD2 DNA inh: -3

Results for C#CCOCCOCCOCCNc1nc(N2CCN(C(=O)CCCCCCCCCCNC(=O)[C@H](CO)n3cc(CCCCCN)nn3)CC2)nc(N2CCN(C(=O)CCCCCCCCCCNC(=O)[C@H](CCCN=C(N)N)n3cc(C[C@@H](C)CC)nn3)CC2)n1 ?
UBC13 polyUb: 129*

What do the screens show for `COc1ccc(-c2nc3c(C(=O)NCCN(C)C)cccc3c3ccccc23)cc1`?
UHRF1 binding: -14; Neddyl block: inactive; MBD2 DNA inh: 13

What do the screens show for `C/C(=N/NC(=O)CSc1nc2ccccc2n1C)c1ccco1`?
UHRF1 binding: 83*; UBC13 polyUb: -4; Neddyl block: inactive; MBD2 DNA inh: -5

Results for CC(=O)[C@@]1(O)CCC2C3CC[C@H]4C[C@@H](O)CC[C@]4(C)C3CC[C@@]21C (some centres undefined) ?
UHRF1 binding: 0; UBC13 polyUb: 7; Neddyl block: inactive; MBD2 DNA inh: 1

What do the screens show for `CCCC#Cc1ccc2c(c1)O[C@@H](CN(C)Cc1ccc3c(c1)OCO3)[C@H](C)CN([C@@H](C)CO)S2(=O)=O`?
UHRF1 binding: 21*; Neddyl block: inactive; MBD2 DNA inh: 12

How did Cc1cccc(C)c1Nc1c(-c2ccccn2)nc2ccccn12 do in these assays?
UHRF1 binding: -1; UBC13 polyUb: 16; Neddyl block: active; MBD2 DNA inh: 1

How did COC(=O)c1ccc(OC(=O)CS(=O)c2ccccc2[N+](=O)[O-])cc1 (centres undefined) do in these assays?
UHRF1 binding: 62*; UBC13 polyUb: 10; Neddyl block: inactive; MBD2 DNA inh: -3

How did CCCN(CC(=O)Nc1ccccc1C)C(=O)c1ccc(C(=O)c2ccccc2)cc1 do in these assays?
UHRF1 binding: 2; UBC13 polyUb: -8; Neddyl block: inactive; MBD2 DNA inh: -7

What do the screens show for `O=C(O)C1CC(c2ccc(F)cc2)=NO1` (centres undefined)?
UHRF1 binding: 27*; UBC13 polyUb: -18; Neddyl block: inactive; MBD2 DNA inh: 5

What do the screens show for `O=C(c1ccco1)N1N=C(c2cccs2)CC1c1ccccc1O` (centres undefined)?
UHRF1 binding: -5; UBC13 polyUb: -1; Neddyl block: active; MBD2 DNA inh: 1

Results for O=C(Nc1ccc(Cl)c(-c2nc3ccccc3[nH]2)c1)c1ccc2c(c1)OCO2 ?
UHRF1 binding: 2; UBC13 polyUb: 7; Neddyl block: inactive; MBD2 DNA inh: 2

How did CCCCN(CC)C(=O)c1cc2cc3ccc(OC)cc3nc2o1 do in these assays?
UHRF1 binding: -3; UBC13 polyUb: 10; Neddyl block: active; MBD2 DNA inh: 0

How did O=C(CC1NCCNC1=O)OCCCc1ccccc1 (centres undefined) do in these assays?
UHRF1 binding: -3; UBC13 polyUb: 2; Neddyl block: inactive; MBD2 DNA inh: 4

Results for COc1cccc(C2CC(c3cccs3)=NN2C(=O)c2ccco2)c1O (centres undefined) ?
UHRF1 binding: -3; UBC13 polyUb: 3; Neddyl block: inactive; MBD2 DNA inh: 0

Results for CCOC(=O)c1cc2cc3ccccc3cc2[nH]1 ?
UHRF1 binding: -4; UBC13 polyUb: -27; Neddyl block: active; MBD2 DNA inh: -4

What do the screens show for `COc1cccc(Nc2ccccc2C(=O)O)c1`?
UHRF1 binding: 14; UBC13 polyUb: -10; Neddyl block: inactive; MBD2 DNA inh: 5

Results for CCc1ccc(N2CC(C(=O)Nc3ccc(S(=O)(=O)N4CCCCC4)cc3)CC2=O)cc1 (centres undefined) ?
UHRF1 binding: -1; UBC13 polyUb: -4; Neddyl block: inactive; MBD2 DNA inh: 3

Results for COc1ccc(Cl)cc1NC(=O)C1CC(c2c(F)cccc2Cl)=NO1 (centres undefined) ?
UHRF1 binding: -1; UBC13 polyUb: 2; Neddyl block: inactive; MBD2 DNA inh: 5

What do the screens show for `O=C(CSc1nnc(-c2ccco2)c(-c2ccco2)n1)Nc1ccccc1`?
UHRF1 binding: 41*; UBC13 polyUb: -7; Neddyl block: inactive; MBD2 DNA inh: 11

How did CCOC(=O)c1cnc2ccccc2c1Nc1ccc(C(=O)O)cc1 do in these assays?
UHRF1 binding: 26*; UBC13 polyUb: 2; Neddyl block: inactive; MBD2 DNA inh: 3

What do the screens show for `O=C(NNC1=NCCCCC1)Nc1cccc(Cl)c1`?
UHRF1 binding: 2; UBC13 polyUb: -6; Neddyl block: inactive; MBD2 DNA inh: 8

How did S=C(Nc1ccc(Br)cc1)OC1CCC12CCC(c1ccccc1)CC2 (centres undefined) do in these assays?
UHRF1 binding: -1; MBD2 DNA inh: -1

What do the screens show for `CN(C)C=Nc1ncc2c3ccccc3n(CCN(C)C)c2c1C#N`?
UHRF1 binding: 2; UBC13 polyUb: -8; Neddyl block: inactive; MBD2 DNA inh: 1

Results for CNC(=O)c1cccc2cccc(Sc3ccccc3C(=O)O)c12 ?
UHRF1 binding: 29*; UBC13 polyUb: -4; Neddyl block: inactive; MBD2 DNA inh: -3

How did C[C@@H](NC(=O)[C@@H]1CCCN1C(=O)[C@@H]1CCCN1)c1ccccc1 do in these assays?
UHRF1 binding: -2; Neddyl block: inactive; MBD2 DNA inh: -1

Results for CCCCCn1c(SCC(=O)OCC)nc2cc(C(=O)N3CCC(C(N)=O)CC3)ccc2c1=O ?
UHRF1 binding: 2; UBC13 polyUb: 8; Neddyl block: inactive; MBD2 DNA inh: -2

What do the screens show for `O=C(NCCc1ccccc1)OCc1cn(-c2ccc(Cl)cc2)nn1`?
UHRF1 binding: 1; MBD2 DNA inh: -2

Results for COCCOC(=O)c1[nH]c2c(c1C)C(=O)CC(c1ccco1)C2 (centres undefined) ?
UHRF1 binding: 33*; UBC13 polyUb: -21; Neddyl block: inactive; MBD2 DNA inh: 13

What do the screens show for `CCC(C)NS(=O)(=O)c1ccc(OCC(=O)NCc2ccco2)cc1` (centres undefined)?
UHRF1 binding: 25*; UBC13 polyUb: -5; Neddyl block: inactive; MBD2 DNA inh: -1

How did O=C1c2ccccc2-c2n[nH]c3cccc1c23 do in these assays?
UHRF1 binding: -3; UBC13 polyUb: 9; Neddyl block: active; MBD2 DNA inh: -3

How did NNC(=O)c1cc(O)c(O)c(O)c1 do in these assays?
UHRF1 binding: 29*; UBC13 polyUb: 18; Neddyl block: inactive; MBD2 DNA inh: 10

How did Cc1c(CC(=O)O)c(=O)oc2cc3oc4c(c3cc12)CCCC4 do in these assays?
UHRF1 binding: 26*; UBC13 polyUb: -2; Neddyl block: inactive; MBD2 DNA inh: 0
